Assay outcomes (PubChem)
Bead autofluor: flagged as autofluorescent in microsphere protease counterscreen | compound autofluorescence counterscreen, microsphere flow cytometry; stronger effect = higher value | AID 624483 | 3.1% of 360,000 active | fluorescence intensity (test concentration not listed); in the data active means fluorescence intensity above about 16000; inconclusive means no clear call, values can overlap the other calls
Anthrax LF prot: blocks Bacillus anthracis lethal factor protease; P15917; multiplex microsphere protease cleavage assay, LF; inhibition, % at 10 µM; 0.12% of 360,000 active
BoNT-F LC inh: inhibitors of Botulinum neurotoxin F light chain protease; inhibition, % at 10 µM; Multiplex microsphere protease cleavage assay, flow cytometry; AID 588497; 0.22% of 360,000 active; in the data active means inhibition above about 35%, passing the limit was not always enough; inconclusive means no clear call, values can overlap the other calls
FBA Mtb inh: inhibits M. tuberculosis FBA enzyme. P9WQA3. 2.3% of 360,000 active. purified M. tuberculosis FBA, fluorescence read-out. inhibition, % at 1 µM; in the data active means inhibition above about 27%
Target sequence (P9WQA3 whole entry, looked up): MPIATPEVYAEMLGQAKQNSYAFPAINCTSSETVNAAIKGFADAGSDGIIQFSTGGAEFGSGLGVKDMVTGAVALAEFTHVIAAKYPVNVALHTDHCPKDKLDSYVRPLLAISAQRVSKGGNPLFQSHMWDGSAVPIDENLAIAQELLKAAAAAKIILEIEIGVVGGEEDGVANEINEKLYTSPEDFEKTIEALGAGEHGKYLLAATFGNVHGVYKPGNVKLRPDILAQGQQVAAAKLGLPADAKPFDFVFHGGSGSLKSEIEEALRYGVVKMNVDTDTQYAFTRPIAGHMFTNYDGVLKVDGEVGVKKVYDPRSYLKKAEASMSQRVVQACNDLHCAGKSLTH
GDH-TPI inh: counter-screen for M. tuberculosis FBA inhibitors: GDH-TPI coupled enzymes; GDH-TPI coupled enzyme counterscreen, NADH absorbance; inhibition, % at 4.8 µM; 1.2% of 360,000 active; in the data active means inhibition above about 30%
BoNT A protease: BoNT A light chain protease inhibition; multiplex microsphere protease substrate cleavage, flow cytometry; inhibition, % at 10 µM; 0.17% of 360,000 active; AID 588499
Each line names hits and unclear results; the compound was inactive in the other large screens. Compounds with a hit are over-represented: about 6.7% of the library has one in this group of screens. Unless noted, no stated cut-off is given here; in the data, active means inhibition above about 30%; inconclusive means no clear call, values can overlap the other calls; inactive means below that.

Cc1cc(C(=O)NC2=NCCS2)cs1	Bead autofluor 22079, BoNT A protease inconclusive
Cc1ccc(-c2csc3nnc(SCC(=O)N4CCN(Cc5ccccc5)CC4)n23)cc1	none
COc1ccccc1-c1nnc2n1N=C(c1ccc(O)c(O)c1)CS2	GDH-TPI inh 36.1
COc1ccccc1CNC(=O)COC(=O)COc1ccccc1F	none
CN(C)S(=O)(=O)c1ccc(C(=O)OCC(=O)Nc2ccccc2OC(F)F)cc1	Bead autofluor 23884
N#C/C(=C/c1ccc(N2CCCCCC2)o1)c1cccc(F)c1	Bead autofluor 28830
CCN(Cc1ccccc1)C(=O)Cn1cnc2c1c(=O)n(C)c(=O)n2C	Bead autofluor 20794, BoNT A protease inconclusive
C=CCn1c(SCC(=O)C(C)(C)C)nnc1-c1ccccn1	Bead autofluor 20695
CC1CCN(CCOc2cccc(Br)c2)CC1	none
Cc1[nH]c2ccc(-c3n[nH]c(=S)n3-c3ccc(Br)cc3)cc2c1C	none
COC(=O)Cn1c(=O)c2c(n(Cc3ccccc3)c1=O)N/C(=C/c1ccc(OC)cc1)C2=O	GDH-TPI inh 41
CN(CC(=O)Nc1ccc(N2CCOCC2)cc1)CC(=O)Nc1ccc(N2CCOCC2)cc1	none
O=C(Nc1ccc(S(=O)(=O)N2CCOCC2)cc1)c1ccc([N+](=O)[O-])cc1Cl	none
CSc1nnc(CNC(=O)c2ccccc2)n1-c1cccc(C)c1	none
N#C/C(=C\c1ccc[nH]1)C(=O)c1ccccc1	BoNT-F LC inh inconclusive
O=C(Nc1ccc(N2CCCC2)cc1)c1cccc(F)c1	Bead autofluor 19303
NC(=O)[C@@H]1CCCNc2c(I)cc([N+](=O)[O-])cc2C(=O)N[C@@H](CCC(=O)O)C(=O)N[C@@H](CO)C(=O)N1	GDH-TPI inh 35
O=C(Nc1ccc(N2CCOCC2)cc1)c1cccc(S(=O)(=O)N2CCCC2)c1	Bead autofluor 25105
Nc1nc2c(C(=O)N3CCOCC3)nnn2c2ccccc12	FBA Mtb inh 117 (no result: Bead autofluor, Anthrax LF prot, BoNT-F LC inh, BoNT A protease)
O=C(c1cnc2n(c1=O)CCS2)N1CCCc2ccccc21	Bead autofluor 22039
O=C(COc1ccc(Br)cc1Br)NC(=S)N1CCCc2ccccc21	Anthrax LF prot 30.9
C=CCC1(CC=C)CCCN1C(=O)C1CCC(=O)N(CCc2ccc(OC)cc2)C1 (stereo not drawn)	none
CC1=C(C(=O)N2CCC3(CC2)OCCO3)C2(CCC(C)CC2)OC1=O (stereo not drawn)	Bead autofluor 21647, BoNT A protease inconclusive
Cc1cccc(N(C(=O)CS(=O)CC(=O)Nc2ccc3c(c2)OCO3)C(C)C(=O)NC2CCCC2)c1C (stereo not drawn)	none
COc1ccc(CCC(=O)N(C)CC(=O)Nc2ccc(N3CCOCC3)cc2)cc1	none
COc1ccccc1-n1c(C)nc2cc(C(=O)NCC3CCCO3)ccc21 (stereo not drawn)	none
CCCCn1c(=N)n(CC(=O)c2ccco2)c2ccccc21	none
CCCc1nc2sc(C(=O)OCC)c(N)c2c2c1COC(C)(C)C2	none
Cc1cccc2[nH]c(-c3ccc(NC(=O)c4ccco4)cc3)nc12	GDH-TPI inh 58.3
Cc1nc2ccccn2c1C(=O)N/N=C/c1ccc(CNC(=O)C(=O)Nc2ccccc2)o1	GDH-TPI inh 37.6
Cn1c(C(=O)N[C@@H](Cc2ccccc2)C(=O)O)cc2cc(F)ccc21	none
CCNC(=O)c1oc2c(c1C)C(=O)CC(C)(C)C2	Bead autofluor 20892
CCn1cc(C(=O)NCc2ccco2)c(=O)c2cc(F)c(N3CCN(C(=O)c4ccco4)CC3)cc21	none
CCOC(=O)C1=C(N)Oc2cc(C)oc(=O)c2C12C(=O)N1c3c(cc(OC)cc32)C(C)=CC1(C)C (stereo not drawn)	Bead autofluor 23174, BoNT A protease inconclusive
CC1=C(C(=O)N2CCCCC2)C2(CCC(C)CC2)OC1=O (stereo not drawn)	none
CN1CCSc2ccc(C(=O)NCc3ccccc3F)cc21	FBA Mtb inh 137
Cc1nc(C(=O)Nc2cccc(Cl)c2)nn1-c1cc(OC(C)C)c(Cl)cc1Cl	Bead autofluor 23251, BoNT A protease inconclusive
CCCCCCSc1nsc(NC(C)=O)n1	none
O=C(CN1CCN(c2ccccn2)CC1)Nc1ccc(Cl)c(C(F)(F)F)c1	none
CC(=O)Nc1ccc(C(=O)Nc2ccc(S(=O)(=O)Nc3nccc(C)n3)cc2)cc1	Bead autofluor inconclusive, BoNT-F LC inh inconclusive
Cn1c(=O)c2c(nc(SCCN3CCOCC3)n2Cc2ccc(Cl)cc2)n(C)c1=O	none
O=S(=O)(Nc1ccc(Cc2ccncc2)cc1)c1ccc(Br)s1	Bead autofluor 16939
CC1(C)CC(=O)C2=C(C1)c1c(ccc3ccccc13)NC2c1ccc(C(=O)O)cc1 (stereo not drawn)	FBA Mtb inh active
Cc1ccc(C2Nc3ccc4ccccc4c3C3=C2C(=O)CC(C)(C)C3)o1 (stereo not drawn)	Bead autofluor 21585
NS(=O)(=O)OCC1CCCCC1	none
O=C(NNC(=S)NC(=O)c1cccc([N+](=O)[O-])c1)c1ccc(O)cc1	none
COc1ccccc1N1CCN(CC(=O)Nc2ccc(Cl)c(C(F)(F)F)c2)CC1	Bead autofluor 16616
c1ccc2sc(SCSc3nc4ccccc4s3)nc2c1	none
COc1ccccc1N1CCN(Cc2ccccc2Cl)CC1	Bead autofluor 23767
Cc1nc2c(cc1NC(=O)c1ccccc1)nc(C)n2Cc1ccccc1	none
COc1ccc2c(c1)cc1n2CCN=C1NCCO	none
O=C(O)CCCCCNc1ccc2nsnc2c1[N+](=O)[O-]	none
Cc1c(C(=O)N2CCC3(CC2)OCCO3)oc2ccccc12	Bead autofluor 18025
COC(=O)CSc1nnc(-c2ccc(S(=O)(=O)NCc3cccs3)cc2)o1	Bead autofluor 21213
C=CCn1c(=O)/c(=C/c2ccc(O)cc2)s/c1=C(/C#N)c1nnc2n1CCCCC2	none
Cc1cc2nc(C)n(CCCNC(=O)Nc3ccc(C#N)cc3)c2cc1C	none
Cc1ccc(CN2CCC(CNC(=O)C3CCCN(c4ncnc5c4nc4n5CCCCC4)C3)CC2)cc1 (stereo not drawn)	none
CC(=O)Oc1ccc(-c2cccc(C(=O)NCC(=O)O)c2)cc1	Bead autofluor 23862
Cn1cc([N+](=O)[O-])c(C(=O)Nc2ccn(Cc3c(F)c(F)cc(F)c3F)n2)n1	Bead autofluor 23100, BoNT A protease inconclusive
Cc1oc2cc(OCC(=O)O)ccc2c(=O)c1Oc1ccccc1	none
Cc1ccsc1/C=N\NC(=O)c1ccc2c(c1)OCO2	GDH-TPI inh 40
CC1(C)Cc2cccc(OCC(=O)Nc3ccccc3C(F)(F)F)c2O1	Bead autofluor inconclusive
Cc1cccc2cc(CN(Cc3cccs3)S(=O)(=O)c3ccc4c(c3)OCCO4)c(=O)[nH]c12	none
COC(=O)c1ccccc1N/C=C1\CCc2c(c(C)nn2-c2ccccn2)C1=O	GDH-TPI inh 32
COc1ccc(/C=C2\SC(=O)N(CC(=O)NCCCn3ccnc3)C2=O)cc1	GDH-TPI inh 43
COc1ccc(OCCCC(=O)N(C)CC(=O)Nc2c(C)cccc2C)cc1	none
C/C(=N\NC(N)=O)c1ccc(Cl)cc1	none
COc1cccc(NC(=O)c2ccc(NCCCN3CC(C)CC(C)C3)c([N+](=O)[O-])c2)c1 (stereo not drawn)	none
O=S(=O)(Nc1ccc(Cc2ccncc2)cc1)c1ccc(Cl)s1	none
CN(C)S(=O)(=O)c1ccc(S(=O)(=O)Nc2ccc3c(c2)oc2ccccc23)cc1	none
O=C(Nc1ccn(Cc2ccccc2F)n1)c1ccc(COc2ccc(Br)cc2)cc1	Bead autofluor 24596, BoNT A protease inconclusive
CC1CC(CC(C)C(=O)Nc2nncs2)C(=O)O1 (stereo not drawn)	Bead autofluor 22855, BoNT A protease inconclusive
O=C(COc1ccc(C2SCCS2)cc1)Nc1ccc(Cl)cc1	BoNT-F LC inh inconclusive, BoNT A protease inconclusive
